Only some compounds are listed: those with a hit (about 11% of all), similar ones and a draw of the others.
Pf growth 48h: Primary qHTS for delayed death inhibitors of the malarial parasite plastid, 48 hour incubation | P. falciparum luciferase growth in erythrocytes, 48 h | Potency, µM (highest dose often 28.7 µM), inactives show top-dose activity change, negative = inhibition, actives largely listed as inhibitors | 310,000 compounds, 5.9% hits | AID 504832, 2011
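Parasite viability was followed by luminescence of a genomically integrated firefly luciferase. Cultures held 0.1% parasitemia at 2% hematocrit (final), incubated under 5% CO2 at 37 C.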
AmpC no deterg: qHTS Inhibitors of AmpC Beta-Lactamase (assay without detergent). AmpC nitrocefin hydrolysis, absorbance 480 nm, 0.0001% Triton. Potency, µM (highest dose often 57.1 µM), for inactives: at the highest dose activity change, negative = inhibition, actives largely listed as inhibitors. 330,000 compounds, 0.52% hits. AID 485341, 2010;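 note: plate controls were no compound for no effect and no enzyme for full effect; nearly all actives have a fitted effect of over 20% in size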
Target sequence (P00811 whole entry, looked up): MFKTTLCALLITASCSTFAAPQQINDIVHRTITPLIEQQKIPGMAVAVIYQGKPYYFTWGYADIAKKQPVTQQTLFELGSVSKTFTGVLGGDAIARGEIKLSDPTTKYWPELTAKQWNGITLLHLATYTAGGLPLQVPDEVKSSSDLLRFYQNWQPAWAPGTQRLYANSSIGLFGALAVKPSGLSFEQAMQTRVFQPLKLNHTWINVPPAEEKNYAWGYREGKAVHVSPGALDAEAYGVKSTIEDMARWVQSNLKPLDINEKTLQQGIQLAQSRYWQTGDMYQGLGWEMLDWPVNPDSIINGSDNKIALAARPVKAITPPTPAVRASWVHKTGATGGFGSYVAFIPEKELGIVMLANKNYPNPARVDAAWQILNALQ
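20 mM phosphate pH 7.0 + 0.01% (detergent screen) or 0.0001% Triton X-100; 5.3 nM AmpC reagent; cpd preinc 15 min RT; nitrocefin (800 uM stock) to start; A480 q20 s × 4 min; Activity was normalised to no-enzyme and no-compound control wells.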
AmpC detergent: qHTS Inhibitors of AmpC Beta-Lactamase (assay with detergent). P00811. AmpC hydrolysis of nitrocefin, absorbance 480 nm, 0.01% Triton. Potency, µM (series often up to 114 µM), inactives show top-dose activity change, negative = inhibition, usual class: inhibitors. 370,000 compounds, 0.041% hits;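 note: 0% = no-compound wells and -100% = no-enzyme wells; nearly all actives have a fitted effect of over 25% in size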
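AmpC (5.3 nM in the dispensed reagent) in 20 mM phosphate pH 7.0 with 0.01% (detergent screen) or 0.0001% Triton X-100 was preincubated with compounds for 15 min at room temperature. Nitrocefin was then added from an 800 uM solution, and hydrolysis was followed at 480 nm.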
AMA1 RON2 block: qHTS for Inhibitors of AMA1-RON; Towards Development of Antimalarial Drug Lead: Primary Screen; AlphaScreen AMA1-biotinylated RON2 peptide binding; Potency, µM (highest dose often 58.2 µM), inactives show at the highest dose activity change, negative = inhibition, hits mostly inhibitors; 360,000 compounds, 0.2% hits;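 note: 0% = vehicle wells and -100% = peptide control; nearly all actives have a fitted effect of over 45% in size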
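AMA1 (3D7) with his tag at 25 nM final met compounds first, then biotinylated RON2 peptide at 25 nM; detection used donor plus acceptor beads, 10 µg/mL apiece, read by AlphaScreen after 30 min at room temperature.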
Pf growth 96h: Primary qHTS for delayed death inhibitors of the malarial parasite plastid, 96 hour incubation | P. falciparum luciferase reporter growth, 96 h | Potency, µM (highest dose often 28.7 µM), inactives show top-dose activity change, negative = inhibition, actives largely listed as inhibitors | 320,000 compounds, 6.9% hits
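96 h incubation, 37 C, 5% CO2, of luciferase-reporter P. falciparum-infected RBCs (2% hematocrit, 0.05% parasitemia final) with test compounds; endpoint luminescence.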
HCV inhibitor: qHTS Assay for Inhibitors of Hepatitis C Virus (HCV) | Huh7.5.1 HCVcc-Cre infection, luciferase reporter, 44 h | 340,000 compounds, 3.4% hits | Potency, µM (doses to about 41.8 µM), without a hit: top-dose activity change, negative = inhibition, most hits filed as inhibitors
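Cells (1,000/well) were plated 4 h before compound, then infected with HCVcc-Cre virus (~0.5 moi). After 44 h further culture, infection was read as luciferase luminescence following a 15 min substrate incubation at room temperature.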
The depositor's hits bear a star; ? = inconclusive; . = no result shown; ! = not confirmed by another sample; [ ] = remark or other dose. Calls come from the whole dose curve; as a rule, active = well fitted curve in the direction sought with a large enough effect; inconclusive = small, poorly fitted or top-dose-only effect, or another doubt; inactive = no such curve, though single readings can be large; an effect the other way counts as inactive or inconclusive. Unless noted, % is set by controls: 0 for no effect and ±100 for the full control effect; potency is the fitted concentration of half-maximal effect.

SMILES	Pf growth 48h	AmpC no deterg	AmpC detergent	AMA1 RON2 block	Pf growth 96h	HCV inhibitor
Cc1ccccc1-c1nc(CS(=O)(=O)CC(=O)N(C)C2CCCCC2)c(C)o1	-1.2%	76.5%	?	-5.9%	-26.1%	11.2µM*!
O=C(Nc1cccnc1Cl)c1cc2c(s1)-c1ccccc1OC2	44.4%	-3.0%	-14.4%	13.0%	?	?
Cc1ccc2c(C)nc(Nc3nc(CSc4nc5ccccc5[nH]4)cc(=O)[nH]3)nc2c1	10.4µM*	-24.2%	-0.2%	10.5%	?	?
CS(=O)(=O)c1ccc(NC(=O)C2CCCN(C(=O)c3ccc(Cl)cc3)C2)cc1 (centres undefined)	?	-1.1%	-9.2%	15.6%	?	1.4%
COc1ccc(C2CC(c3ccccc3)=NN2C(=O)COC(=O)/C=C/c2ccc(O)c(OC)c2)cc1 (centres undefined)	14.7µM*	-18.7%	-3.7%	-5.2%	?	?
CCc1cc(=O)oc2c3c(cc(OCC(=O)Nc4cccnc4)c12)OC(C)(C)CC3	2.08µM*	51.2%	?	2.8%	2.94µM*	10µM*
COC(=O)c1cnn2c(C(F)(F)F)cc(-c3ccccc3)nc12	?	-8.1%	-17.2%	66.5%	?	-22.5%
CCSc1cc(N2CCCC2)nc(-c2ccc(C)cc2)n1	?	-4.2%	?	2.2%	?	?
CCC(=O)N1CCc2cc(Br)cc(S(=O)(=O)N3CCCC(C(=O)Nc4cccc(F)c4)C3)c21 (centres undefined)	.	.	23.7%	.	.	.
CCOC(=O)c1cc(-c2ccccc2)sc1NC(=O)C(C)OC(=O)c1cccnc1OCC (centres undefined)	11.9%	-18.5%	-13.1%	1.4%	35.0%	3.55µM*
Cc1cccc(N(C(=O)C(F)(F)F)C(C(=O)NC2CCCCC2)c2cccs2)c1 (centres undefined)	?	-11.5%	-9.3%	12.4%	9.1%	6.9%
Cc1ccc(CN2CCN(Cc3ccncc3)CC2CCO)o1 (centres undefined)	10.1%	-15.9%	2.2%	4.2%	?	20.8%
CCC1CCCCN1CCCNC(=O)c1ccc2c(c1)N(Cc1c(F)cccc1Cl)C(=O)CS2 (centres undefined)	13.1µM*	17.3%	-4.9%	-2.7%	?	13.9%
CC(=O)c1c(C)n(-c2ccc(Cl)cc2)c2ccc(OC(=O)COc3ccccc3)cc12	.	.	5.3%	.	.	.
O=[N+]([O-])C(/C=C(\Cl)[N+](=O)[O-])=C(N1CCCCC1)N1CCCCC1	?	-17.9%	-2.0%	-1.2%	1.17µM*	-21.8%
Cc1cc(N2CCC(C)CC2)nc2ccc(NC(=O)Cc3c(F)cccc3Cl)cc12	.	.	0.0%	.	.	.
COc1cccc(C2c3[nH]c4ccccc4c3CCN2Cc2cnc(C)s2)c1OC (centres undefined)	2.33µM*	73.2%	10.5%	-24.9%	?	-29.5%
COc1ccc2oc(C(=O)Nc3nc(-c4ccccn4)cs3)c(C)c2c1	?	26.4%	-15.9%	57.2%	6.57µM*	?
CCOc1ccc(CNC(=O)C2CCN(C(=O)N3CC(CC)Oc4ccc(C)cc43)CC2)cc1OC (centres undefined)	.	.	20.6%	.	.	.
CCC(Sc1ncnc2sc3c(c12)CCCC3)C(=O)OCC(C)C (centres undefined)	.	.	13.9%	.	.	.
COc1ccccc1CN(Cc1ccco1)c1cnc(S(C)(=O)=O)nc1C(=O)Nc1cc(C)ccc1C	.	.	4.8%	.	.	.
Cc1cccc(N=C2NC(=O)/C(=C/c3cccn3C)S2)c1	?	-34.7%	-4.6%	-3.5%	?	11.2µM*
COC(=O)c1cc(NCc2cccs2)ccc1N1CCOCC1	-5.6%	-12.5%	8.5%	5.5%	8.28µM*	8.2%
Cc1ccccc1NS(=O)(=O)c1ccc2c(c1)NC(=O)CCS2	-23.3%	-32.2%	-2.5%	-9.5%	11.7µM*	-14.9%
COc1ccc(S(=O)(=O)N2CCOCC2)cc1NC(=O)c1ccc(S(=O)(=O)N2CCCCC2)cc1	.	.	.	-9.4%	.	-3.5%
SMILES	Pf growth 48h	AmpC no deterg	AmpC detergent	AMA1 RON2 block	Pf growth 96h	HCV inhibitor
CC[C@]12c3[nH]c4ccc(Cl)cc4c3CCN1C(=O)[C@@H](CC(=O)NCCC1=CCCCC1)C[C@@H]2C(=O)N1CCN(C(=O)c2ccco2)CC1	.	246.7%	.	-14.6%	.	31.6µM*
CCCNC(=O)Cn1nc(-c2ccc(OC)cc2)c2cnc3ccc(F)cc3c21	.	.	30.9%	.	.	.
COc1ccc(CCNC(=O)C(=O)NCC(c2cccnc2)N2CCN(c3ccccc3)CC2)cc1 (centres undefined)	.	.	1.6%	.	.	.
CCC1CCC(C(=O)NC(C(=O)Nc2ccc3c(c2)OCCO3)C(C)C)CC1 (centres undefined)	.	-4.7%	-5.3%	9.0%	9.28µM*	1.4%
Cn1nc(C(=O)Nc2cccc(C(=O)NC3CC3)c2)c2ccccc2c1=O	-3.9%	-18.3%	0.6%	6.0%	16.4%	?
Cc1sc(N/N=C/c2cccnc2)nc1-c1ccc(Cl)cc1	13.1µM*	-32.2%	1.9%	2.7%	62.7%	?
O=S(=O)(c1ccc(Cl)cc1)N1CCC(O)(CN2CCN(Cc3ccccc3)CC2)CC1	-26.2%	120.7%	-2.7%	-1.6%	6.1%	12.6µM*
O=C(NCc1ccc(F)cc1)c1cnc(N2CCCCC2)c2ccccc12	.	.	5.2%	.	.	.
O=C(CSc1nnc(CNC(=O)c2ccco2)o1)Nc1ccc(Cl)cc1	20.9%	-9.8%	-6.9%	22.2%	10.4µM*	22.1%
COCCN1CC(O)=C(c2nc3ccccc3c(=O)[nH]2)C1=N	?	-4.7%	?	-0.6%	-66.0%	14.1%
CSc1ccc(-c2nc3ncccn3c2Nc2ccc(C)c(C)c2)cc1	.	.	-3.1%	.	.	.
Cn1c(=NC(=O)c2ccc(S(=O)(=O)N3CCCc4ccccc43)cc2)sc2cc(F)ccc21	.	.	-5.7%	.	.	.
Cc1cccc(N(CC(=O)NC(C)c2ccccc2)S(=O)(=O)c2ccccc2)c1C (centres undefined)	.	.	-1.5%	.	.	.
Cc1ccc(O)c(C(=O)CC(=O)c2ccccc2Cl)c1	14.7µM*	-42.6%	?	70.8%	15.6%	5.01µM*
Cc1cc(Cl)ccc1OCC(=O)NCCOC(=O)Nc1sc(=S)n(C)c1C	7.1%	-8.9%	?	-5.4%	4.65µM*	?
COCCCNC(=O)CCCn1c(=O)c2ccccc2n(CC(=O)Nc2ccc(C)cc2Cl)c1=O	.	.	16.6%	.	.	.
CCCCC(=O)N(Cc1ccc(-c2ccccc2-c2nn[nH]n2)cc1)[C@H](C(=O)O)C(C)C	.	-10.3%	-14.4%	.	.	.
O=C(CSc1nc2c([nH]c3ccccc32)c(=O)n1-c1ccccc1)c1ccc(Cl)cc1	.	.	1.4%	.	.	.
COc1ccc(OC)c(NC(=O)c2cn(CC(C)C)c(=O)c3cc(OC)c(OC)cc23)c1	.	.	-2.9%	.	.	.
O=C(Nc1ccccc1)Nc1nnc(Cc2ccccc2F)s1	-0.1%	-35.4%	-1.6%	13.6%	?	0.7%

Screens from PubChem BioAssay.
